Results on 38 compounds are retold here after PubChem BioAssay (EPA / NIEHS).

Activity calls are given as the source filed them. How the source made its calls, unless noted: active means hit-call score of the fitted dose curve at least 0.9, where 1 is the maximum; inactive means score below 0.9.

Usually AC50 stands for the concentration at which the activity in the assay is half-maximal.

Read-out in the first assay: X-box binding protein 1 (XBP1), XBP1 (gene 7494)
The assay can be described thus: LTEA_HepaRG_XBP1: Life Technologies and Expression Analysis (LTEA) Assay for X-box binding protein 1 (XBP1) using HepaRG (AID 2283540). As to conditions: mRNA level, 48 h; actives raise or lower the signal. In short, it runs like this:
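Differentiated human HepaRG cells in serum-free induction medium were exposed in duplicate for 48 h to eight half-log concentrations up to 100 uM in 0.5% DMSO. XBP1 mRNA was quantified by qRT-PCR, normalised to ACTB, GAPDH and POLR2A, with bidirectional fitting against DMSO.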
As for `COc1cccc([C@H](O)C2CCN(CCc3ccc(F)cc3)CC2)c1OC`, the compound was classed as inactive. For the compound `OC12N=C(c3ccccc3)SC1Cc1cc(Cl)ccc12` (stereo unspecified), the concentration at half-maximal activity (AC50) was 3.94 µM (active). With `Oc1ccc2ccccc2c1`, the call was inactive.

With `CCCCCCCCN(C)CCCCCCCC`, the compound was called inactive. For `Cc1oc2c(NC(=O)c3c(Cl)cccc3Cl)cccc2c1C(C)(C)O`, the AC50 was 11.3 µM (active). Take `CCCCCCCC[Si](OCC)(OCC)OCC`: the outcome was inactive. Take `Clc1cc(Cl)c2c(c1)N=C1CCCCCN1C2`: the result was inactive. Still for that read-out and setting: then `c1ccc2ccccc2c1`, with “inactive”; and `C[C@]12CC[C@@H]3c4ccc(O)cc4CC[C@H]3[C@@H]1CCC2=O`, with “inactive”. On the same count and under the same terms, next, `O=C(O)Cn1c(=O)n(Cc2ccc(Br)cc2F)c(=O)c2ccc(Cl)cc21`: “inactive”. Still for that read-out and setting: then `O=c1[nH]sc2ccccc12`, with “inactive”; and `CCCCCCCCCCCO`, with “inactive”; and `CN(C)c1ccc(C(=C2C=CC(=[N+](C)C)C=C2)c2ccc(N(C)C)cc2)cc1`, with “inactive”. For `CCO[Si](CCCNC(N)=O)(OCC)OCC`, the outcome was inactive.

Take `COCC(C)OCC(C)OCC(C)O` (stereo unspecified): the compound was called inactive. On the same count and under the same terms, next, `Cc1ncc(CO)c(CO)c1O`: “inactive”. In the case of `CCOC(=O)O[C@H](C)OC(=O)c1ccc2c(c1)cc(C(=O)NC1CCN(C(C)C)CC1)n2Cc1cc(-c2ccc(Cl)s2)on1`, the call was inactive.

In the case of `CC(O)CC(C)(C)O` (stereo unspecified), the compound was called inactive. Still for that read-out and setting: then `CC1=CC(=O)/C(=C(/C)O)C(=O)O1`, with “inactive”; and `C[C@]12CC[C@@H]3c4ccc(O)cc4CC[C@H]3[C@@H]1CC[C@H]2O`, with “inactive”; and `c1ccc(C[n+]2cccc3ccccc32)cc1`, with “inactive”. Take `CC(C)(C)c1cc(/C=C2\SC(N)=NC2=O)cc(C(C)(C)C)c1O`: the result was inactive. In the case of `CC[C@H](NC(=O)c1cc(F)ccc1NS(=O)(=O)c1cccc2cccnc12)c1ccccc1`, the call was inactive. On the same count and under the same terms, then `Cc1ccc(C(C)C)cc1`, with “inactive”.

With `CCCCOC(=O)CC(CC(=O)OCCCC)(OC(C)=O)C(=O)OCCCC`, the result was inactive. The same measure, in the same setting: next, `CCCCCCCCCCCCO`: “inactive”; `OCCO`: “inactive”. Take `CCCC(=O)OCCC(C)C`: the result was inactive. Same read-out and setting: next, `O=c1ccc2ccccc2o1`: “inactive”; `O=C(O)c1ccccc1-n1cc(C(=O)O)c(=O)c2cc(Nc3c(F)cc(F)cc3Cl)c(Cl)cc21`: “inactive”; `Cc1cc2c(cc1C(F)(F)F)N(C(=O)Nc1ccc(Oc3cccnc3C)nc1)CC2`: “inactive”.

Take `CC[C@@H]1C[C@H](N(Cc2cc(C(F)(F)F)cc(C(F)(F)F)c2)C(C)=O)c2cc(C(F)(F)F)ccc2N1C(=O)OC(C)C`: the compound was classed as inactive. The same measure, in the same setting: next, `Cc1occc1C(=O)Nc1ccc(C(=O)N2CCC(F)(F)/C(=C\C(=O)N3CCC(N4CCCCC4)CC3)c3ccccc32)cc1`: “inactive”; `CC(C)(O)c1ccc(CNC(=O)c2cccnc2Oc2ccc3nonc3c2)cc1`: “inactive”; `CN1C(=O)CC[C@H]1c1cccnc1`: “inactive”. For the compound `O=C=NCCCCCCN=C=O`, the result was inactive. With `O=C(O)c1ccccc1C(=O)OCc1ccccc1`, the compound was classed as inactive.

Read-out in another assay: not listed separately
Put plainly: LTEA_HepaRG_LDH_cytotoxicity: Cytotoxicity Assessment in the Life Technologies and Expression Analysis (LTEA) Assay (AID 2283563; active means hit-call score of the fitted dose curve at least 0.9, where 1 is the maximum;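 on AC50: LDH activity released into spent culture medium as a marker of cell death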).
Settings: not given
In short, it runs like this:
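Differentiated human HepaRG cells, plated 48 h beforehand, were switched to serum-free induction medium and exposed for 48 h to eight half-log concentrations (top 100 uM) in 0.5% DMSO. LDH was measured in spent medium; activity was fitted relative to DMSO vehicle.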
Turning to `COc1cccc([C@H](O)C2CCN(CCc3ccc(F)cc3)CC2)c1OC`, the outcome was inactive.

Take `OC12N=C(c3ccccc3)SC1Cc1cc(Cl)ccc12` (stereo unspecified): the call was inactive. On the same count and under the same terms, next, `Oc1ccc2ccccc2c1`: “inactive”. Still for that read-out and setting: then `CCCCCCCCN(C)CCCCCCCC`, with “inactive”. Same read-out and setting: next, `CCCCCCCC[Si](OCC)(OCC)OCC`: “inactive”; `Clc1cc(Cl)c2c(c1)N=C1CCCCCN1C2`: “inactive”; `c1ccc2ccccc2c1`: “inactive”.

Regarding `C[C@]12CC[C@@H]3c4ccc(O)cc4CC[C@H]3[C@@H]1CCC2=O`, the result was inactive.

On to `O=C(O)Cn1c(=O)n(Cc2ccc(Br)cc2F)c(=O)c2ccc(Cl)cc21`, for which the compound was called inactive. Take `O=c1[nH]sc2ccccc12`: the compound was called inactive.

For the compound `CCCCCCCCCCCO`, the compound was classed as inactive. Regarding `CN(C)c1ccc(C(=C2C=CC(=[N+](C)C)C=C2)c2ccc(N(C)C)cc2)cc1`, the AC50 is 9.3 µM (active).

For the compound `CCO[Si](CCCNC(N)=O)(OCC)OCC`, the outcome was inactive. The same measure, in the same setting: then `COCC(C)OCC(C)OCC(C)O` (stereo unspecified), with “inactive”. For `CCOC(=O)O[C@H](C)OC(=O)c1ccc2c(c1)cc(C(=O)NC1CCN(C(C)C)CC1)n2Cc1cc(-c2ccc(Cl)s2)on1`, the half-maximal activity concentration (AC50) was 79.2 µM (active). As to `CC(O)CC(C)(C)O` (stereo unspecified), the result was inactive.

`CC1=CC(=O)/C(=C(/C)O)C(=O)O1`: the call was inactive. Take `c1ccc(C[n+]2cccc3ccccc32)cc1`: the AC50 was 34.4 µM (active).

For `CC(C)(C)c1cc(/C=C2\SC(N)=NC2=O)cc(C(C)(C)C)c1O`, the AC50 is 37.3 µM (active). With `CC[C@H](NC(=O)c1cc(F)ccc1NS(=O)(=O)c1cccc2cccnc12)c1ccccc1`, the compound was classed as inactive.

As to `Cc1ccc(C(C)C)cc1`, the call was inactive. On the same count and under the same terms, next, `CCCCOC(=O)CC(CC(=O)OCCCC)(OC(C)=O)C(=O)OCCCC`: “inactive”; `CCCCCCCCCCCCO`: “inactive”.

As for `OCCO`, the call was inactive. On the same count and under the same terms, then `CCCC(=O)OCCC(C)C`, with “inactive”; and `O=c1ccc2ccccc2o1`, with “inactive”; and `O=C(O)c1ccccc1-n1cc(C(=O)O)c(=O)c2cc(Nc3c(F)cc(F)cc3Cl)c(Cl)cc21`, with “inactive”. For `Cc1cc2c(cc1C(F)(F)F)N(C(=O)Nc1ccc(Oc3cccnc3C)nc1)CC2`, the AC50 was 70.5 µM (active). Turning to `CC[C@@H]1C[C@H](N(Cc2cc(C(F)(F)F)cc(C(F)(F)F)c2)C(C)=O)c2cc(C(F)(F)F)ccc2N1C(=O)OC(C)C`, the result was inactive. Consider `O=C1O[C@H]([C@@H](O)CO)C(O)=C1O`, for which the outcome was inactive.

As to `Cc1occc1C(=O)Nc1ccc(C(=O)N2CCC(F)(F)/C(=C\C(=O)N3CCC(N4CCCCC4)CC3)c3ccccc32)cc1`, the AC50 was 49.6 µM (active).

On to `CC(C)(O)c1ccc(CNC(=O)c2cccnc2Oc2ccc3nonc3c2)cc1`, for which the outcome was inactive.

Consider `CN1C(=O)CC[C@H]1c1cccnc1`, for which the compound was called inactive.

Take `O=C=NCCCCCCN=C=O`: the outcome was inactive.
